# Source: PubChem BioAssay (Tox21)
# “And” between values parts separate entries of the source, which are not always exact repeats. Equal values may be shown once. Results filed as inconclusive are left out. Where a call stands in place of a potency, no number is given. Some structures have more than one record in an assay (separate samples or runs), and their calls can disagree. The source made the active and inactive calls. The call rests on the fitted dose curve; in most records, active means well fitted curve in the direction sought with a large enough effect in the repeat runs; inconclusive means weak or mixed curves; inactive means no such curve, though single readings can be large; an effect the other way counts as inactive or inconclusive.
# Target: Cytochrome P450 1A2 (Homo sapiens) (UniProt P05177)
# Test: Cytochrome P450 Family 1 Subfamily A Member 2 (CYP1A2) small molecule antagonists: luciferase reporter qHTS assay (AID 1671199)
# Conditions: P450-Glo CYP1A2 enzyme, luciferin luminescence, 1 h; series mostly up to 115 µM; activity change, negative = inhibition: at the top concentration
# In short: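 Enzymatic CYP1A2 assay, human, luminescent: 10 min compound–enzyme–substrate preincubation, 1 h NADPH-dependent turnover, 20 min detection step, room temperature throughout. Reduced light indicates lower CYP1A2 activity.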
# Further: nearly all actives have a fitted effect of over 50% in size.
# Potency means the concentration at half of the fitted maximal effect.
# Cytochrome P450 1A2 (Homo sapiens), sequence (P05177 whole entry, looked up): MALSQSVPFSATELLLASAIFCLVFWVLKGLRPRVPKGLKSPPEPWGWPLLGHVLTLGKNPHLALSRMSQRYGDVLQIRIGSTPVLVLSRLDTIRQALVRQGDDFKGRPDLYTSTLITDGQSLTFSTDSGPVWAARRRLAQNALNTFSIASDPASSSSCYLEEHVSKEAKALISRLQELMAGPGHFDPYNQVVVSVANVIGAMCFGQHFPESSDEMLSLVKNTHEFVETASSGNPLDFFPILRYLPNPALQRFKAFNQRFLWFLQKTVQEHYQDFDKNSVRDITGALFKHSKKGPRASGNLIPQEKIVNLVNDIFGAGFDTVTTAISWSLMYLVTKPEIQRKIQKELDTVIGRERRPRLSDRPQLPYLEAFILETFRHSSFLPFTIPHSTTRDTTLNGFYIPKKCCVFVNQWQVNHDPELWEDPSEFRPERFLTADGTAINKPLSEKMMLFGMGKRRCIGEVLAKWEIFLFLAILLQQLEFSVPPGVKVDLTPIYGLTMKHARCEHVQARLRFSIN
Structure (SMILES),Potency,"activity change, negative = inhibition"
CC(=O)[C@H]1CC[C@H]2[C@@H]3CC=C4C[C@@H](O)CC[C@]4(C)[C@H]3CC[C@]12C,inactive,
CCC(=O)O[C@H]1[C@H](O[C@@H]2[C@@H](C)[C@H](O[C@H]3C[C@@](C)(OC)[C@@H](O)[C@H](C)O3)[C@@H](C)C(=O)O[C@H](CC)[C@@](C)(O)[C@H](O)[C@@H](C)C(=O)[C@H](C)C[C@@]2(C)O)O[C@H](C)C[C@@H]1N(C)C,,11.2% [at 53 µM] (inactive)
CC(=O)Oc1ccc(C(c2ccc(OC(C)=O)cc2)c2ccccn2)cc1,,-10% [at 53 µM] (inactive)
COc1ccc(-c2coc3cc(O)cc(O)c3c2=O)cc1,32 µM (active) and 35.6 µM (active),
O=C(O)c1ccc(O)cc1,inactive,
CC(C)(C)c1cccc(C(C)(C)C)c1O,39 µM (active) and 63.3 µM (active),
C1CN(SSN2CCOCC2)CCO1,62.6 µM (active) and 39.9 µM (active),
CN(Cc1cnc2nc(N)nc(N)c2n1)c1ccc(C(=O)N[C@@H](CCC(=O)O)C(=O)O)cc1,inactive,
NCCOCCO,,-20.8% (inactive)
CC(=O)O[C@]1(C(C)=O)CC[C@H]2[C@@H]3C=C(Cl)C4=CC(=O)CC[C@]4(C)[C@H]3CC[C@@]21C,inactive,
CCCOCCO,,-6.86% (inactive)
NCCN,,-3.98% (inactive)
Cc1ccc(S(=O)(=O)NCl)cc1,inactive and 75.1 µM (active),
CN(C)/N=N/c1nc[nH]c1C(N)=O,inactive and 34.7 µM (active),
Cc1ccc([N+](=O)[O-])c(C)c1,,-20.7% (inactive)
C=CCOC(=O)C(=C)C,,-10% (inactive)
C[C@]12C=CC(=O)C=C1CC[C@H]1[C@@H]3C[C@@H](O)[C@](O)(C(=O)CO)[C@@]3(C)C[C@H](O)[C@@]12F,inactive,
CC(C)=CCO,,-11.8% (inactive)
c1ccc2cc3ccccc3cc2c1,653 nM (active) and 502 nM (active),
Cc1ccc(N)c([N+](=O)[O-])c1,15.7 µM (active) and 14.2 µM (active),
Oc1ccc(C(c2ccc(O)cc2)C(Cl)(Cl)Cl)cc1,,-7.75% (inactive)
O=C(O)c1cc(=O)[nH]c(=O)[nH]1,40 µM (active) and inactive,
CCCCCCCCCCCCCO,inactive and 26.1 µM (active),
CCCCCCCCCCCCO,inactive and 27.9 µM (active),
CC1=CC(C)(C)Nc2ccccc21,,-16.1% (inactive)
CCCCCCC(C)O (configuration not stated),inactive,
C=C[C@@]1(C)CC(=O)[C@]2(O)[C@@]3(C)[C@@H](O)CCC(C)(C)[C@@H]3[C@H](O)[C@H](OC(C)=O)[C@@]2(C)O1,inactive,
CC(=O)OC(C)C,,-25.9% (inactive)
CCC/C=C/C=O,,-22.4% (inactive)
Cc1ccc(C)c(O)c1,30.9 µM (active) and 41.1 µM (active),

# Target: Voltage-gated inwardly rectifying potassium channel KCNH2 (Homo sapiens) (UniProt Q12809)
# Test: Human Ether-a-go-go-Related Gene (hERG) channel small molecule antagonists: fluorescence cell-based qHTS assay (AID 1671200);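 on activity change, negative = inhibition: hERG-expressing U2OS cells given a thallium stimulus after FluxOR II dye loading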
# Conditions: hERG-U2OS cells, FluxOR thallium flux fluorescence; series mostly up to 76.8 µM; activity change, negative = inhibition: at the top concentration
# In short: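 U2OS cells expressing the channel were plated at 1000 cells/well, incubated overnight at 37 C, then loaded with FluxOR II thallium-sensitive dye for 1 h at room temperature in the dark, with a further 10 min at room temperature before stimulation.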
# Voltage-gated inwardly rectifying potassium channel KCNH2 (Homo sapiens), sequence (Q12809 whole entry, looked up): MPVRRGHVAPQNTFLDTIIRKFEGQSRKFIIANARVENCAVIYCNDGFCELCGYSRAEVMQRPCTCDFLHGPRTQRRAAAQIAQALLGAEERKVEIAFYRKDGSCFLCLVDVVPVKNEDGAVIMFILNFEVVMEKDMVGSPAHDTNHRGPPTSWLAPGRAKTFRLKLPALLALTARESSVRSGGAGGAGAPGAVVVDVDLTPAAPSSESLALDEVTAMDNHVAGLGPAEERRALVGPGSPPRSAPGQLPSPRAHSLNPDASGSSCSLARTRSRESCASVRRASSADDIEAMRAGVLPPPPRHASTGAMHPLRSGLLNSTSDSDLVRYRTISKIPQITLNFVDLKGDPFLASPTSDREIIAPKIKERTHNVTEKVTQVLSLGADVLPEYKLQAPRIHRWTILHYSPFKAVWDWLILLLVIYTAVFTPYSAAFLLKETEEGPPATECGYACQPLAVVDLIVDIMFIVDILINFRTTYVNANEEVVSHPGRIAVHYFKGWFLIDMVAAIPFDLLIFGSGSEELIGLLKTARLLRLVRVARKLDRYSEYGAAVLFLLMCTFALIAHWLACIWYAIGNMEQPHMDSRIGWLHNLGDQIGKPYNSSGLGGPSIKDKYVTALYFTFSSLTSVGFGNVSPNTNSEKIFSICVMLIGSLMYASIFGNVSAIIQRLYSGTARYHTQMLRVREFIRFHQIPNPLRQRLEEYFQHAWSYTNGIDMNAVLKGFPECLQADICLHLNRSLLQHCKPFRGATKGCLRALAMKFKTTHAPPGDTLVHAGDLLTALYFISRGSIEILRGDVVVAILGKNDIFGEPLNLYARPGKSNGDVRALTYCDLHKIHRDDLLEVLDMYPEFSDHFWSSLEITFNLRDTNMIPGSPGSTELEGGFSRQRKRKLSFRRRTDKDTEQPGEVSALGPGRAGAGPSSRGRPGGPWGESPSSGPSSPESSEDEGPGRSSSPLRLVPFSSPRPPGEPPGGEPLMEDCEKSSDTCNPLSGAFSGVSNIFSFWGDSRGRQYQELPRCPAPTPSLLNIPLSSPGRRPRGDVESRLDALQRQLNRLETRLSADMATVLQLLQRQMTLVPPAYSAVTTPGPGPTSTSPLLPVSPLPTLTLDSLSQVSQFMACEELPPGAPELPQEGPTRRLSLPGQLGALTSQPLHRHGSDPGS
Structure (SMILES),Potency,"activity change, negative = inhibition"
CC(=O)[C@H]1CC[C@H]2[C@@H]3CC=C4C[C@@H](O)CC[C@]4(C)[C@H]3CC[C@]12C,inactive,
CCC(=O)O[C@H]1[C@H](O[C@@H]2[C@@H](C)[C@H](O[C@H]3C[C@@](C)(OC)[C@@H](O)[C@H](C)O3)[C@@H](C)C(=O)O[C@H](CC)[C@@](C)(O)[C@H](O)[C@@H](C)C(=O)[C@H](C)C[C@@]2(C)O)O[C@H](C)C[C@@H]1N(C)C,,-12.8% [at 35.3 µM] (inactive)
CC1(C)C(C=C(Cl)Cl)C1C(=O)OCc1cccc(Oc2ccccc2)c1 (configuration not stated),,-24.4% (inactive)
CC(=O)Oc1ccc(C(c2ccc(OC(C)=O)cc2)c2ccccn2)cc1,inactive,
COc1ccc(-c2coc3cc(O)cc(O)c3c2=O)cc1,inactive,
O=C1OC2(c3ccccc31)c1cc(I)c(O)c(I)c1Oc1c2cc(I)c(O)c1I,inactive,
O=C(O)c1ccc(O)cc1,inactive,
CCC(Cc1c(I)cc(I)c(N)c1I)C(=O)O (configuration not stated),inactive,
CC(C)(C)c1cccc(C(C)(C)C)c1O,24 µM (active),
C1CN(SSN2CCOCC2)CCO1,inactive,
CN(Cc1cnc2nc(N)nc(N)c2n1)c1ccc(C(=O)N[C@@H](CCC(=O)O)C(=O)O)cc1,inactive,
NCCOCCO,inactive,
CC(=O)O[C@]1(C(C)=O)CC[C@H]2[C@@H]3C=C(Cl)C4=CC(=O)CC[C@]4(C)[C@H]3CC[C@@]21C,,-3.57% [at 35.3 µM] (inactive)
CCCOCCO,inactive,
NCCN,inactive,
Cc1ccc(S(=O)(=O)NCl)cc1,inactive,
CN(C)/N=N/c1nc[nH]c1C(N)=O,inactive,
CC(C)[N+](C)(CCOC(=O)C1c2ccccc2Oc2ccccc21)C(C)C,inactive,
Nc1ccc(O)c(N)c1,,13.4% (inactive)

Structure (SMILES),Potency,"activity change, negative = inhibition"
COC(=O)c1ccc(C)cc1,inactive,
Cc1ccc([N+](=O)[O-])c(C)c1,inactive,
C=CCOC(=O)C(=C)C,inactive,
C[C@]12C=CC(=O)C=C1CC[C@H]1[C@@H]3C[C@@H](O)[C@](O)(C(=O)CO)[C@@]3(C)C[C@H](O)[C@@]12F,inactive,
CC(C)=CCO,inactive,
c1ccc2cc3ccccc3cc2c1,inactive,
Cc1ccc(N)c([N+](=O)[O-])c1,inactive,
Oc1ccc(C(c2ccc(O)cc2)C(Cl)(Cl)Cl)cc1,,-9.02% (inactive)
O=C(O)c1cc(=O)[nH]c(=O)[nH]1,inactive,
CCCCCCCCCCCCCO,inactive,
C[N+](C)(C)CCO,inactive,
CCCCCCCCCCCCO,inactive,
CC1=CC(C)(C)Nc2ccccc21,inactive,
CCCCCCC(C)O (configuration not stated),inactive,
C=C[C@@]1(C)CC(=O)[C@]2(O)[C@@]3(C)[C@@H](O)CCC(C)(C)[C@@H]3[C@H](O)[C@H](OC(C)=O)[C@@]2(C)O1,inactive,
CC(=O)OC(C)C,inactive,
CCC/C=C/C=O,inactive,
Cc1ccc(C)c(O)c1,inactive,
